{"source": "PubChem BioAssay AID504850", "about": "(National Center for Advancing Translational Sciences (NCATS), 2011)", "note": "The campaign covered roughly 2,300 compounds. About 1,200 (52%) were called active. Inconclusive results (about 34%) are left out. The set was probably picked from earlier hits. The list shows a part of the results. Values without a mark were called inactive. Calls follow the shape of the dose curve; as a rule, active = well fitted inhibition curve with a large enough effect; inconclusive = small, poorly fitted or top-dose-only effect, or effect the other way; inactive = no such curve, though single readings can be large or run the other way. % is scaled to controls: 0 for no effect and ±100 for the full control effect; potency is read from the fitted curve at half-maximal effect.", "data": [{"test": "Confirmation screen for delayed death inhibitors of the malarial parasite plastid, 48 hour incubation; also: nearly all actives have a fitted effect of over 65% in size", "conditions": "P. falciparum-infected erythrocytes, luciferase growth; series mostly up to 28.7 µM; activity change, negative = inhibition: at the top concentration", "procedure,_shortened": "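Erythrocytes infected with luciferase-expressing P. falciparum (2% hematocrit, 0.1% parasitemia) incubated with compounds 48 hours at 37 C, 5% CO2, in RPMI/Albumax. Growth inhibition scored as reduced luminescence after detection reagent.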", "units": {"activity change, negative = inhibition": "%"}, "values": [{"smiles": "N#C/C(=C\\c1ccc(-c2ccc(C(=O)O)cc2)o1)C(=O)Nc1ccc(F)cc1", "Potency": "14.1 µM (active)"}, {"smiles": "O=C(Nc1nnc(SCC(=O)N2CCCC2)s1)C1CC(=O)N(c2ccc(F)cc2)C1", "note": "(stereo unspecified)", "Potency": "11.2 µM (active)"}, {"smiles": "O=C(COc1ccc(Cl)cc1)Nc1cc(S(=O)(=O)N2CCCCC2)ccc1N1CCCCC1", "Potency": "5.62 µM (active)"}, {"smiles": "O=C(CCN1C(=O)/C(=C\\c2ccc(F)cc2)SC1=S)Nc1ccccc1", "activity change, negative = inhibition": 7.17}, {"smiles": "Cc1cc(C)n(CC(O)COc2ccccc2)n1", "note": "(stereo unspecified)", "Potency": "2 µM (active)"}, {"smiles": "Cc1ccc(S(=O)(=O)N2CCN(c3ccc(C(=O)N4CCOCC4)cc3[N+](=O)[O-])CC2)cc1", "Potency": "7.08 µM (active)"}, {"smiles": "CN(C)CCn1c(=O)n(Cc2ccco2)c(=O)c2c3c(sc21)CCCCC3", "Potency": "12.6 µM (active)"}, {"smiles": "O=C(Nc1cccc(Br)c1)c1ccc2snnc2c1", "activity change, negative = inhibition": 1.09}, {"smiles": "CCC(=O)c1ccc(OCC(O)CNC(C)c2ccccc2)cc1", "note": "(stereo unspecified)", "Potency": "11.2 µM (active)"}, {"smiles": "O=C(/C=C/c1cccs1)Nc1sc2c(c1C(=O)O)CCCC2", "activity change, negative = inhibition": -4.46}, {"smiles": "NCCCNc1nc(N)c([N+](=O)[O-])c(NC2CCCCC2)n1", "Potency": "3.98 µM (active)"}, {"smiles": "Cc1cc(OCC(=O)N[C@@H](CSCc2ccccc2)C(=O)O)c2c(C)c(C)c(=O)oc2c1", "Potency": "14.1 µM (active)"}, {"smiles": "Clc1ccc(-c2c[n+](Cc3ccc(Cl)cc3Cl)c3n2CCCCC3)cc1", "Potency": "1.26 µM (active)"}, {"smiles": "O=C(CCl)Nc1cccc(S(=O)(=O)NC2=NCCC2)c1", "Potency": "1.26 µM (active)"}, {"smiles": "COc1ccc(NC(=O)CCCn2nc(C)c3c(C)n(-c4ccccc4)nc3c2=O)cc1", "Potency": "11.2 µM (active)"}, {"smiles": "CCOC(=O)NC(=O)COC(=O)c1ccc(O)cc1", "activity change, negative = inhibition": -10.4}, {"smiles": "COc1cc2c(cc1OC)CN(CC(=O)Nc1ccc(S(=O)(=O)N3CCCC3)cc1)CC2", "Potency": "15.8 µM (active)"}, {"smiles": "S=c1[nH]nc(-c2cc(-c3ccccc3)n[nH]2)n1/N=C/C(Br)=C/c1ccccc1", "Potency": "6.31 µM (active)"}, {"smiles": "Cn1ccc(=Nc2ccc(NC(=O)c3ccc(N=c4ccn(C)c5ccc([N+](=O)[O-])cc45)cc3)cc2)cc1", "Potency": "0.199 µM (active)"}, {"smiles": "Cc1cc(=O)n2nc(N3CCCC(C(=O)NCc4ccc(Cl)cc4)C3)sc2n1", "note": "(stereo unspecified)", "Potency": "12.6 µM (active)"}, {"smiles": "O=C(COc1ccccc1Cl)NC(=S)N1CCc2ccccc21", "Potency": "12.6 µM (active)"}, {"smiles": "COc1nc(NC(=O)c2ccc(F)cc2)nc(OC)c1-c1ccccc1", "Potency": "12.6 µM (active)"}, {"smiles": "NC(=O)c1ccc(NC(=O)C#Cc2ccccc2)cc1", "Potency": "5.01 µM (active)"}, {"smiles": "COC(=O)c1ccc(CNCC(=O)Nc2ccc(C(=O)OC)cc2)cc1", "activity change, negative = inhibition": -23.3}, {"smiles": "CC1(C)CC(=O)C2=C(C1)OC1=C(C(=O)CC(C)(C)C1)C2c1ccc(O)cc1O", "Potency": "7.08 µM (active)"}, {"smiles": "CCc1noc(C)c1C(=O)N1CCC(CCC(=O)Nc2cccc(C)c2)CC1", "Potency": "11.2 µM (active)"}, {"smiles": "CC(C)N1CCc2c(sc(NC(=S)NC(=O)c3ccccc3)c2C#N)C1", "Potency": "10 µM (active)"}, {"smiles": "CC(C)CCSc1nc(N)c(C#N)cc1C#N", "Potency": "6.31 µM (active)"}, {"smiles": "COCCn1c(=NC(=O)/C=C/c2ccccc2)sc2cc(NC(C)=O)ccc21", "Potency": "10 µM (active)"}, {"smiles": "CC(=O)Nc1ccc(Nc2nnc(-c3ccc(C)c(S(=O)(=O)NCC4CCCO4)c3)c3ccccc23)cc1", "note": "(stereo unspecified)", "activity change, negative = inhibition": -0.717}, {"smiles": "COc1ccc2[nH]c(=O)c(CN(CCCN(C)C)C(=O)Nc3ccc(F)cc3)cc2c1", "Potency": "14.1 µM (active)"}, {"smiles": "COc1ccc(C)cc1NC(=O)C1CCN(S(=O)(=O)c2ccc3c(c2)NC(=O)CO3)CC1", "Potency": "12.6 µM (active)"}, {"smiles": "COc1ccc(-c2cc(C(=O)N/N=C/c3ccc4c(c3)OCO4)c3ccccc3n2)c(OC)c1", "Potency": "7.94 µM (active)"}, {"smiles": "Cc1cc(C(=O)N2CCCC(N3CCN(c4cccc(C(F)(F)F)c4)CC3)C2)c(C)o1", "note": "(stereo unspecified)", "Potency": "12.6 µM (active)"}, {"smiles": "O=C(c1ccsc1)N1CCCC(N2CCN(c3cccc(C(F)(F)F)c3)CC2)C1", "note": "(stereo unspecified)", "Potency": "14.1 µM (active)"}, {"smiles": "COc1cc(OC)c2c(-c3cccc(-c4cccc(N)c4)c3)cc(=O)oc2c1", "Potency": "10 µM (active)"}, {"smiles": "OC1CCN(c2c3c(nc4cc(-c5ccc(Cl)cc5)nn24)CCC3)CC1", "Potency": "7.08 µM (active)"}, {"smiles": "COc1ccccc1N(Cc1ccccc1)S(=O)(=O)c1cccc(C(=O)Nc2ccccn2)c1", "Potency": "8.91 µM (active)"}, {"smiles": "COc1cccc(NC(=O)c2ccc3c(c2)C(=O)N(CC2CCCO2)C3=O)c1", "note": "(stereo unspecified)", "activity change, negative = inhibition": -4.19}, {"smiles": "Cc1ccc(-n2ncc3c2CC(C)(C)CC3NC(=O)c2c(C)noc2C)cc1", "note": "(stereo unspecified)", "Potency": "11.2 µM (active)"}, {"smiles": "COC(=O)[C@]1(CC(C)C)N[C@H](c2ccc(-c3ccc(F)cc3)c(OC)c2)[C@@H]2C(=O)N(C)C(=O)[C@@H]21", "Potency": "6.31 µM (active)"}, {"smiles": "CC(C)(C)Nc1nc(Cl)nc(NC2CCCCC2)n1", "Potency": "14.1 µM (active)"}, {"smiles": "COc1ccc(C2CC(=O)C3=C(C2)Nc2ccccc2NC3c2coc3ccccc3c2=O)cc1OC", "note": "(stereo unspecified)", "Potency": "1.26 µM (active)"}, {"smiles": "CCOc1ccccc1C(=O)NCC(=O)NCCc1ccc(S(N)(=O)=O)cc1", "activity change, negative = inhibition": -5.73}, {"smiles": "Cc1c(OC(C)C(=O)NCc2cccnc2)ccc2c3c(c(=O)oc12)CCCC3", "note": "(stereo unspecified)", "Potency": "1.58 µM (active)"}, {"smiles": "CCCCCCCCC[n+]1cccc2c3ccccc3ccc21", "Potency": "0.398 µM (active)"}, {"smiles": "COc1cccc(-c2ccc3ncnc(NCc4cccs4)c3c2)c1", "Potency": "11.2 µM (active)"}, {"smiles": "CC(=O)Nc1nc2ccccc2n1Cc1ccc(C)cc1", "Potency": "6.31 µM (active)"}, {"smiles": "CCCCNC(=O)c1ccc(CS(=O)(=O)c2cccc(C(F)(F)F)c2)o1", "activity change, negative = inhibition": -12.9}, {"smiles": "N#Cc1cc(S(=O)(=O)c2ccccc2)c(N)[nH]c1=O", "activity change, negative = inhibition": -20.3}, {"smiles": "CC1=Nc2cc(C(=O)N3CCCC3)ccc2Sc2ccc(C)cc21", "Potency": "5.62 µM (active)"}, {"smiles": "Cc1ccc(C)c(N(CC(=O)Nc2cc(Cl)ccc2Oc2ccccc2)S(C)(=O)=O)c1", "Potency": "11.2 µM (active)"}, {"smiles": "O=[N+]([O-])c1ccc(N2CCN(c3ccccc3)CC2)nc1", "activity change, negative = inhibition": 24.3}, {"smiles": "O=C(O)CCn1c(-c2ccccc2)cc2c1CCCC2=O", "activity change, negative = inhibition": -9.21}, {"smiles": "CC1CCCCN1C(=O)COC(=O)c1cccc(NS(=O)(=O)c2ccccc2)c1", "note": "(stereo unspecified)", "activity change, negative = inhibition": -8.12}, {"smiles": "CCCNC(=O)COC(=O)c1ccccc1C(=O)c1ccc(Cl)c([N+](=O)[O-])c1", "Potency": "12.6 µM (active)"}, {"smiles": "Cc1nn(-c2ccccc2)c(N2CCCC2)c1/C=N/NC(=O)c1ccccc1O", "Potency": "5.01 µM (active)"}, {"smiles": "CCCCN(CCCNC(=O)C1CCN(C(=O)c2cc3sccc3n2C)CC1)Cc1ccccc1", "Potency": "5.62 µM (active)"}, {"smiles": "COc1ccc2[nH]c3c(c2c1)CCN1C(=O)N([C@@H](C)C(=O)NCCc2ccc(F)cc2)C(=O)[C@]31C", "Potency": "12.6 µM (active)"}, {"smiles": "CC(C)(C)c1cc(NC(=O)CCl)n(-c2ccccc2)n1", "Potency": "12.6 µM (active)"}, {"smiles": "O=C(NC1CCCCC1)N1CCN(c2ccc([N+](=O)[O-])cc2)CC1", "Potency": "11.2 µM (active)"}]}]}
